Bim-Mcl-1: disrupts Bim peptide binding to human Mcl-1; Bead-based flow cytometry, Bim peptide-Mcl-1 binding; inhibition, % at 10 µM; 190,000 tested, 0.1% active; AID 1009; in the data active = inhibition above about 40%;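 note: 0% = no compound tracer wells and 100% = peptide blocker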
Target sequence (Q07820 whole entry, looked up): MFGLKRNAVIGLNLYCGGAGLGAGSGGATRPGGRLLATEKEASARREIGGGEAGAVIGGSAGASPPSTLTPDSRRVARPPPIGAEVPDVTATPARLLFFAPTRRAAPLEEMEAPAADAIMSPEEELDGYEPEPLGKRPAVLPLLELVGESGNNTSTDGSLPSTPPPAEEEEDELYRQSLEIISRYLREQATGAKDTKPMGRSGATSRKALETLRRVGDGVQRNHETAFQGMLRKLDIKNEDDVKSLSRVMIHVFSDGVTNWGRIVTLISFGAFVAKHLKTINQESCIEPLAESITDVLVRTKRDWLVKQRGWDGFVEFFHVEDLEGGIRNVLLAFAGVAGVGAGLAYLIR
Mcl1-Bid inh: disrupts binding of human Mcl-1 to Bid peptide | Q07820 | TR-FRET Mcl-1/Bid-Dy647 peptide binding, 1536-well | inhibition, % at 21.7 µM | 220,000 tested, 0.97% active | AID 1021;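 active = compounds that cut the binding signal by more than half at the single screening dose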;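 note: His-tagged Mcl-1 with europium anti-His antibody binding Bid BH3 peptide; 0% = Mcl-1 plus peptide wells and 100% = peptide-only wells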
Mcl1 Noxa PPI: disrupts binding of human Mcl-1 to Noxa peptide; TR-FRET Mcl-1/Noxa peptide binding, 2 h; 220,000 tested, 1.5% active; Q07820; inhibition, % at 21.7 µM;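 active = compounds that cut the protein-peptide binding signal by more than 50% relative to plate controls in a single-dose test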;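 note: His-tagged Mcl-1 with rhodamine Noxa BH3 peptide and terbium anti-His antibody; 0% = Mcl-1 plus Noxa peptide wells and 100% = peptide-only wells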
MCL1-BIM inh: disrupts human MCL1 binding to BIM-BH3 peptide | Q07820 | GST-MCL1 / FITC-Bim-BH3 fluorescence polarization | inhibition, % at 10.9 µM | 320,000 tested, 0.68% active;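 active = inhibition above the mean inhibition of all tested compounds plus 3 SD, set per campaign, cut at about 40% in these data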;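 note: 0% = DMSO wells and 100% = unlabeled Bim-BH3 peptide control; higher means more loss of mP so more displacement of Bim peptide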
* hit, by the source's call; nt = not tested or not shown. A selection: hits, their analogues and other compounds. The true share with any hit is near 2%.

SMILES	Bim-Mcl-1	Mcl1-Bid inh	Mcl1 Noxa PPI	MCL1-BIM inh
Cc1ccc(CNC(=O)Cn2cnc3c(NC(=O)OCc4ccccc4)ncnc32)o1	nt	nt	nt	-4
c1ccc(Nc2c(-c3ccco3)nc3ccccn23)cc1	-4	-40	17	6
COC(=O)c1sc(N2C(=O)c3oc4ccccc4c(=O)c3C2c2cccc(O)c2)nc1C (stereo unspecified)	nt	58*	18	5
Cc1nnc(SCc2cc(=O)oc3ccc4ccccc4c23)n1Cc1ccccc1	-2	71*	17	9
Cc1[nH]nc2c1C1(CCN(Cc3ccccc3)CC1)C(C#N)=C(N)O2	0	-25	12	39
COc1ccc(/C=N/NC(=O)c2ccc(NC(=O)c3cccc([N+](=O)[O-])c3)cc2)c(OC)c1	0	28	67*	10
O=C(OCc1cccc([N+](=O)[O-])c1)c1ccc2ccccc2n1	-1	2	8	3
CN(CC(=O)Nc1ccccc1Br)C(=O)CN1CCN(c2ccccc2Cl)CC1	nt	nt	nt	-3
COc1ccc2[nH]cc(C3N4CC5(C)CN3CC(C)(C4)C5=O)c2c1 (stereo unspecified)	2	55*	3	5
CC1(C)Oc2ccc3ccc(=O)oc3c2C[C@H]1O	nt	83*	-8	4
CC(C)CCN1CCN(Cc2ccon2)CC1CCO (stereo unspecified)	-2	-36	16	-2
CC1=CC(=C2C(=O)c3ccccc3C2=O)C=C(C)N1Cc1ccco1	4	-18	64*	14
COc1cc(/C=N/NC(=O)C2c3ccccc3Oc3ccccc32)ccc1O	13	10	79*	3
NC1CCN(c2c(F)cc3c(=O)c(C(=O)O)cn(C4CC4)c3c2Cl)C1 (stereo unspecified)	nt	63*	-37	-12
Cn1c(=S)[nH]c(=O)c2ncc(=O)[nH]c21	-2	-5	10	9
O=[N+]([O-])c1cc(Cl)cc(/C=N/NC(=S)Nc2ccc(S(=O)(=O)N3CCOCC3)cc2)c1O	nt	67*	85*	31
CCCCC(=O)Nc1ccc(C(=O)Nc2ccc(S(=O)(=O)Nc3ccc(C)cc3)cc2)cc1	-1	-8	13	0
COc1ccc(OC)c(C2Nc3c(Cl)ccc(C(=O)O)c3C3C=CCC32)c1 (stereo unspecified)	0	-18	36	26
O=C(Nc1ccc(CCC(=O)N2CCCC2)cc1)c1ncn[nH]1	-4	96*	22	9
O=C(NC1CCN(S(=O)(=O)c2ccccc2)CC1)c1ccc(F)cc1	nt	nt	nt	-5
CC(C)(C)c1nc2ccccc2c2nnc(SCC(=O)Nc3nc4ccccc4s3)n12	2	71*	26	-3
COC(=O)c1cc(S(=O)(=O)NCc2ccc3c(c2)OCO3)cn1C	nt	nt	nt	5
CN(C)CCCOC(=O)C1c2ccccc2Oc2ccccc21	-2	-6	4	-6
CCOc1ccc(/C=C/[N+](=O)[O-])c2ccccc12	0	45	76*	7
O=C(NC(=S)N1CCCCCC1)c1ccccc1Cl	0	-24	7	4
SMILES	Bim-Mcl-1	Mcl1-Bid inh	Mcl1 Noxa PPI	MCL1-BIM inh
COCCNC(=O)CSc1ccccc1C(=O)NC1CCCc2ccccc21 (stereo unspecified)	nt	nt	nt	5
CC(=O)Nc1ccc(Cl)c(C(N)=O)c1	-2	14	24	-2
CC1OC(OCC2OC(Oc3c(-c4ccc(O)cc4)oc4cc(O)cc(O)c4c3=O)C(O)C(O)C2O)C(O)C(O)C1O (stereo unspecified)	0	-7	54*	14
O=C(CCS(=O)(=O)c1ccccc1)NC1CCCCC1	nt	nt	nt	2
Nc1c(C(=O)Nc2nc3ccccc3s2)sc2nc(-c3cccs3)ccc12	4	92*	97*	-2
O=C(CCS(=O)(=O)c1ccc(Br)s1)NC1CCCCCC1	-2	78*	-8	1
COc1ccc(N2CCN(C(=O)c3ccc4c(c3)OCO4)CC2)cc1	-2	86*	-6	0
COc1cc(/C=N/NC(=O)C2CC(=O)N(c3ccc(C)cc3)C2)cc(OC)c1OC (stereo unspecified)	nt	nt	nt	-8
Cc1ccc(/C=N/NC(=O)c2ccc3nc[nH]c3c2)o1	nt	-8	55*	9
Cc1ccc(NC(=O)CSCC(=O)NCCc2ccccc2)c(C)c1	nt	nt	nt	4
Cc1ccc(CSc2nnc(SCC(=O)N/N=C/c3c[nH]c4ccccc34)s2)cc1	2	90*	76*	nt
COc1ccc(-c2nnc(-c3cc4c(ccc5ccccc54)oc3=O)o2)cc1	3	34	64*	13
CC(=O)c1ccc(Oc2ccc(C(C)=O)cc2)cc1	-4	99*	-5	4
O=C1NC(CCc2ccccc2)C(=O)N1Cc1ccccc1Cl (stereo unspecified)	17	95*	-5	-5
COc1cc(C(=O)OCC(=O)NC2CCCCC2)cc2c1OCCO2	nt	nt	nt	0
CCC1c2ccc(C)n2CCN1C(=O)Nc1ccc(F)cc1 (stereo unspecified)	-5	-13	4	42*
CCCCn1c(NC(=O)c2ccccc2)c(C#N)c2nc3ccccc3nc21	2	85*	67*	nt
CC(NC(=O)NC1CCCCC1)C(c1cccs1)N1CCN(c2ccccc2)CC1 (stereo unspecified)	0	92*	-7	0
Cc1cccc(C)c1N(CC(=O)NCc1ccccc1)C(=O)c1csnn1	nt	nt	nt	3
COc1ccc(CCNC(=O)C(=O)N/N=C/c2cccs2)cc1OC	1	-7	-6	3
CC(C)CC1NC(=S)N(C2CCCCC2)C1=O (stereo unspecified)	0	-62	7	13
O=C(COC(=O)C1CCC1)NC(=O)c1ccccc1	nt	nt	nt	-1
O=C(CSc1nnc(-c2cccnc2)o1)N1CCCCC1	nt	nt	nt	0
CCN1CCN(C(=O)c2ccc(COc3cccc(Cl)c3)o2)CC1	nt	nt	nt	13
S=c1nc(-c2ccccc2)[nH]c2ccc(Br)cc12	nt	-70	9	2
SMILES	Bim-Mcl-1	Mcl1-Bid inh	Mcl1 Noxa PPI	MCL1-BIM inh
C/C(=C\c1ccco1)C1C(C#N)=C(N)Oc2n[nH]c(-c3ccccc3)c21 (stereo unspecified)	2	5	69*	2
CCOC(=O)C1=C(Cc2ccc(F)cc2)C(=O)c2ccccc2C1=O	0	-4	46	41*
Cc1oc2c(cc(NS(=O)(=O)c3ccc4c5c(cccc35)C(=O)N4)c3ccccc32)c1C(=O)OC(C)C	0	10	49	0
OC(CNC1CCCCC1)COCCOc1ccc(Br)cc1 (stereo unspecified)	49*	-8	21	5
CCOC(=O)[C@@H](C)N(Cc1ccc(OC)cc1)S(=O)(=O)N(Cc1ccccc1)[C@H](C(=O)OC)C(C)C	nt	nt	nt	7
Cc1cnc(NC(=O)/C=C/c2ccc(Br)o2)s1	nt	6	28	8
NC(=S)Nc1cccc(O)c1	nt	-152	2	9
Nc1nc(Nc2cccc(F)c2)nc(N2CCOCC2)c1[N+](=O)[O-]	nt	77*	10	2
S=c1[nH]cc(-c2ccccc2)[nH]1	nt	-72	-3	-7
Cc1ccc(S(=O)(=O)CCNC(=O)Cc2ccccc2)cc1	-2	96*	-2	-1

Compound activity from PubChem.
